Data as given in PubChem BioAssay (Tox21).
A number with no mark means an inactive call. Results filed as inconclusive are left out. Entries that show only a call come without a potency. Calls of active or inactive are those of the source. Unless noted, the call rests on the fitted dose curve; in most records, active means well fitted curve in the direction sought with a large enough effect in the repeat runs; inconclusive means weak or mixed curves; inactive means no such curve, though single readings can be large; an effect the other way counts as inactive or inconclusive.

What was measured:
[1] = qHTS assay to identify small molecule agonists of the hypoxia (HIF-1) signaling pathway - cell viability counter screen (AID 1224844; calls by dose curve; further: nearly all actives have a fitted effect of over 50% in size)
Summary of the method: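 Viability counter screen: HRE-bla ME-180 cells plated 5 hrs before compound addition, treated 17 hrs at 37C and 5% CO2, then CellTiter-Glo added after the FRET reporter read; luminescence after 30 min.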

[2] = qHTS assay to identify small molecule agonists of H2AX (AID 1224845; active means well fitted activation curve with a large enough effect in the signal ratio in the repeat runs, not every such curve was filed as active; the % refers to the signal ratio; further: potency means the concentration at half of the fitted maximal effect)
Summary of the method: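 Wild-type CHO-K1 cells plated overnight, then exposed 3 hr at 37C to compounds at 15 concentrations (0.76% DMSO). Lysed, then HTRF anti-pH2AX(S139)-cryptate/anti-H2AX-d2 detection after 24 hr at room temperature; emissions 665 and 620 nm.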

[3] = qHTS assay to identify small molecule agonists of H2AX - cell viability counter screen (AID 1224847; calls by dose curve; further: top concentration of the series differs between compounds; nearly all actives have a fitted effect of over 30% in size)
Summary of the method: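 After overnight plating of 1000 CHO-K1 cells per well, a 15-concentration compound series was applied for 3 hr at 37C. Luminescence from CellTiter-Glo, read following 30 min at room temperature, reflected cell viability.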

[4] = qHTS RealTime-Glo MT Cell Viability Assay in HepG2 cells - 24 hour (AID 1224867); further: nearly all actives have a fitted effect of over 50% in size
Summary of the method: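 Cells + NanoLuc/prosubstrate dispensed (600 cells/well) → 5 h at 37 C/5% CO2 → compounds in DMSO transferred → 40 h incubation at 37 C, luminescence read at 0, 8, 16, 24, 32, 40 h.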

[5] = A CellTox Green Cytotoxicity Assay to monitor cytotoxicity in HEK293 cells - 0 hour (AID 1224869); further: nearly all actives have a fitted effect of over 50% in size; further: potency means the concentration at half of the fitted maximal effect
Summary of the method: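 Dead-cell fluorescence measured kinetically: asymmetric cyanine dye, HEK293, 600 cells/well, 5 h settle, 23 nL cpd/DMSO, 37 C, reads 0–40 h every 8 h.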

[6] = qHTS RealTime-Glo MT Cell Viability Assay in HEK293 cells - 32 hour (AID 1224868); further: nearly all actives have a fitted effect of over 50% in size; further: potency means the concentration at half of the fitted maximal effect
Summary of the method: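 Tox21 10K qHTS, HEK293, 600 cells/well, RealTime-Glo reagent co-dispensed with cells; 5 h preincubation, compound by pintool, 37 C, luminescence at 0–40 h.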

[7] = qHTS RealTime-Glo MT Cell Viability Assay in HepG2 cells - 40 hour (AID 1224870); further: nearly all actives have a fitted effect of over 50% in size
Summary of the method: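 HepG2 cells mixed with RealTime-Glo MT reagents (NanoLuc plus cell-permeant prosubstrate) were seeded at 600 cells/well, incubated 5 h at 37 C/5% CO2, then pinned with compounds in DMSO; nonlytic luminescence tracked viability during 40 h treatment.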

[8] = qHTS assay to identify small molecule antagonists of the estrogen related receptor (ERR) signaling pathway from Tox21 library (AID 1224848); further: nearly all actives have a fitted effect of over 50% in size; further: potency means the concentration at half of the fitted maximal effect
Summary of the method: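 Tox21 10K compounds in DMSO tested for ERR pathway antagonism in NTP's ERR cell line; 18 h, 37 C exposure; ONE-Glo luminescence.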

[9] = qHTS assay to identify small molecule agonists of the estrogen related receptor (ERR) signaling pathway from Tox21 library (AID 1224849; calls by dose curve; further: nearly all actives have a fitted effect of over 15% in size); conditions: ERR reporter cell line, ONE-Glo luciferase, 18 h; at 92.4 µM (top of the series) unless noted
Summary of the method: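 Quantitative HTS in agonist format: NTP ERR cell line, compounds transferred in DMSO after 6 h plating, 18 h incubation at 37 C, ONE-Glo luminescence endpoint.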

[10] = qHTS assay to identify small molecule agonists of the hypoxia (HIF-1) signaling pathway (AID 1224846; active means well fitted activation curve with a large enough effect in the signal ratio in the repeat runs, not every such curve was filed as active; the % refers to the signal ratio)
Summary of the method: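 Agonist mode reporter screen. ME-180 cells stably expressing bla under HRE control received test compounds in DMSO for 17 hrs (37C, 5% CO2), and beta-lactamase activity was then detected with the CCF4-AM FRET substrate.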

Row | Structure (SMILES) | Potency [1] | Potency [2] | Potency [3] | Potency [4] | Potency [5] | Potency [6] | Potency [7] | Potency [8] | activity change, positive = activation [9] | outcome [10]
1 | CC(C)(C)C(=O)C(Oc1ccc(Cl)cc1)n1cncn1 (stereo not drawn) | inactive | inactive | inactive | inactive | inactive | – | – | – | – | –
2 | CC1CN1P(=O)(N1CC1C)N1CC1C (stereo not drawn) | inactive | inactive | inactive | inactive | inactive | inactive | inactive | – | – | –
3 | Clc1ccccc1N1CCNCC1 | inactive | inactive | inactive | inactive | inactive | inactive | – | – | – | –
4 | O=C(Nc1ccccc1)N(Cc1ccc(Cl)cc1)C1CCCC1 | inactive | inactive | – | – | inactive | 24.5 µM (active) | inactive | 54.5 µM (active) | -60.6% | –
5 | C#C[C@]1(O)C=C[C@H]2[C@@H]3CCC4=CC(=O)CC[C@@H]4[C@H]3CC[C@@]21CC | inactive | 19.6 µM (active) | inactive | inactive | inactive | – | inactive | – | – | –
6 | O=NN1CCCCC1 | inactive | inactive | inactive | inactive | inactive | inactive | – | – | – | –
7 | CCCSC(=O)N(CCC)CCC | inactive | inactive | inactive | inactive | inactive | inactive | inactive | – | – | –
8 | N#CC(Cl)(Cl)Cl | inactive | inactive | inactive | inactive | inactive | inactive | – | – | – | –
9 | C=C(C)CN(CC)c1c([N+](=O)[O-])cc(C(F)(F)F)cc1[N+](=O)[O-] | inactive | inactive | – | inactive | inactive | inactive | – | inactive | 1.77% | –
10 | CN1CCN(C(=O)O[C@H]2c3nccnc3C(=O)N2c2ccc(Cl)cn2)CC1 | inactive | inactive | inactive | inactive | inactive | inactive | inactive | – | – | –
11 | CC1COC2(c3ccccc3Cl)c3cc(Cl)ccc3NC(=O)CN12 (stereo not drawn) | inactive | inactive | – | inactive | inactive | – | inactive | – | -27.8% [at 42.5 µM] | –
12 | O=C1CN2CCOC2(c2ccccc2Cl)c2cc(Cl)ccc2N1 (stereo not drawn) | inactive | inactive | inactive | inactive | inactive | inactive | inactive | – | – | –
13 | COP(N)(=S)Oc1ccccc1C(=O)OC(C)C (stereo not drawn) | inactive | inactive | inactive | inactive | inactive | inactive | – | – | – | –
14 | COC(=O)C1=CCCN(C)C1 | inactive | inactive | inactive | inactive | inactive | inactive | inactive | – | – | –
15 | CC(C1CC1)C(O)(Cn1cncn1)c1ccc(Cl)cc1 (stereo not drawn) | inactive | inactive | inactive | inactive | inactive | – | inactive | – | – | –
16 | CSc1ccc(C(=O)C(C)(C)N2CCOCC2)cc1 | inactive | inactive | – | inactive | inactive | inactive | inactive | – | -13.8% | –
17 | CCOP(=S)(OCC)Oc1nc(Cl)n(C(C)C)n1 | inactive | inactive | inactive | inactive | inactive | inactive | inactive | – | – | –
18 | CC1=C(C(=O)Nc2ccccc2)S(=O)(=O)CCO1 | – | inactive | inactive | inactive | inactive | 48.9 µM (active) | – | – | – | –
19 | CS(=O)(=O)c1cc(C(F)(F)F)ccc1C(=O)c1cnoc1C1CC1 | inactive | – | inactive | inactive | inactive | inactive | inactive | inactive | 9.23% | inactive
20 | O=C1OC(=O)C2C1C1(Cl)C(Cl)=C(Cl)C2(Cl)C1(Cl)Cl (stereo not drawn) | – | inactive | – | inactive | inactive | inactive | inactive | – | – | inactive
21 | O=[N+]([O-])c1cc(Cl)c(Cl)c(Cl)c1 | inactive | – | – | inactive | inactive | inactive | inactive | – | – | inactive
22 | CC(=O)[C@H]1CC[C@H]2[C@@H]3CC[C@H]4C[C@H](O)CC[C@]4(C)[C@H]3C(=O)C[C@]12C | – | inactive | inactive | inactive | inactive | – | inactive | – | -14.9% [at 42.5 µM] | –
23 | CC(C)COP(=O)(OCC(C)C)OCC(C)C | inactive | – | – | inactive | inactive | inactive | inactive | inactive | -2.2% | inactive
24 | CCOP(=S)(OCC)SCSP(=S)(OCC)OCC | inactive | – | inactive | inactive | inactive | inactive | inactive | – | – | inactive
25 | COc1ccc2c(c1OC)CN1CCc3cc4c(cc3C1C2)OCO4 (stereo not drawn) | inactive | inactive | – | inactive | inactive | – | inactive | – | – | –
26 | CCCSP(=S)(OCC)Oc1ccc(Cl)cc1Cl (stereo not drawn) | inactive | – | – | inactive | inactive | inactive | inactive | inactive | 2.16% | inactive
27 | CN1C(=S)CN=C(c2ccccc2)c2cc(Cl)ccc21 | inactive | – | inactive | inactive | 5.35 µM (active) | – | inactive | – | – | inactive
28 | CCOP(=S)(Oc1cnc(C(C)(C)C)nc1)OC(C)C (stereo not drawn) | inactive | – | – | inactive | inactive | inactive | inactive | – | -20.7% | inactive
